Our source for the outcome and AC50 values is PubChem BioAssay AID2284323 (EPA ToxCast).

This experiment relates to NCBI gene 447152. The experiment can be described thus: CCTE_GLTED_xIYD: CCTE's Xenopus Iodotyrosine Deiodinase (xIYD) Inhibition Assay, Great Lakes Toxicology and Ecology Division (GLTED) Lab. Here is the method: CCTE_GLTED_xIYD is a cell-free, single-readout assay that uses Xenopus (frog) iodotyrosine deiodinase (xIYD) enzyme from liver microsomes. Assay is based on iodide release measured by the Sandell-Kolthoff method and is run in 96-well plate format with assay plates run in triplicate (n=3) with measurements taken at 3 hours after chemical dosing. Platewise-normalization was used based on positive control (3-Nitro-L-tyrosine, MNT) and negative/solvent controls (DMSO, NaOH).CCTE_GLTED_xIYD is the assay component measured from the CCTE_GLTED_xIYD assay. It measures substrate involved in regulation of catalytic activity using spectrophotometry. The assay measures the deiodination activity of Xenopus (frog) IYD on the substrate monoiodotyrosine (MIT). After 3h incubation of substrate, enzyme, and test chemical, the components are applied to a 96-well Dowex column. Free iodide is not retained by the column and is separated from interfering assay components. The free iodide is measured by the Sandell-Kolthoff reaction in which the rate of reduction of cerium (Ce+4 to Ce+3) by arsenic (As+3 to As+5) is increased by the presence of iodide. This is observed as the loss of yellow color in the reaction and the quantified by the change in absorbance at 420 nm. The change in reaction rate is proportional to the amount of iodide present.Data from the assay component CCTE_GLTED_xIYD was analyzed at the assay endpoint CCTE_GLTED_xIYD in the positive analysis fitting direction relative to DMSO as the negative control and baseline of activity. Using a type of enzyme reporter, loss-of-signal activity can be used to understand iodotyrosine deiodinase activity. To generalize the intended target to other relatable targets, this assay endpoint is annotated to the 'dehalogenase' intended target family, where the subfamily is 'iodotyrosine deiodinase'.
Human transthyretin (TTR) assay, developed at Great Lakes Toxicology and Ecology Division (GLTED) within the EPA's Center for Computational Toxicology and Exposure (CCTE), is designed to test the chemicals' ability to displace T4 from the TTR protein. TTR (0.125uM) is incubated in presence of test chemical for 2 hours during which disrupting chemicals displace ANSA from the TTR protein. Results read fluorescence at 380 excitation and 475 emission.

Activity calls are given as the source filed them. How the source made its calls: active means hit-call score of the fitted dose curve at least 0.9, where 1 is the maximum; inactive means score below 0.9.

Take `O=C(Cl)C(F)(F)C(F)(F)C(F)(F)C(F)(F)C(F)(F)C(F)(F)C(F)(F)C(F)(F)F`: the result was inactive.
As to `O=C(O)C(F)(F)OC(F)(F)C(F)(F)OC(F)(F)C(F)(F)OC(F)(F)C(F)(F)C(F)(F)C(F)(F)F`, the AC50 (usually the concentration at which the activity in the assay is half-maximal) is 93.8 µM (active).
Regarding `O=C(O)C(F)(F)C(F)(F)C(F)(F)C(F)(F)C(F)(F)C(F)(F)C(F)(F)C(F)(F)C(F)(F)C(F)F`, the AC50 was 64.2 µM (active).
`O=S(=O)(Cl)C(F)(F)C(F)(F)C(F)(F)C(F)(F)C(F)(F)C(F)(F)C(F)(F)C(F)(F)F`: the compound was called inactive.
On to `O=P(O)(O)CCC(F)(F)C(F)(F)C(F)(F)C(F)(F)C(F)(F)C(F)(F)C(F)(F)C(F)(F)F`, for which the half-maximal activity concentration (AC50) is 65.4 µM (active).
For `O=C(O)CCC(F)(F)C(F)(F)C(F)(F)C(F)(F)C(F)(F)C(F)(F)C(F)(F)F`, the compound was called inactive.
As to `N[C@@H](Cc1ccc(O)c([N+](=O)[O-])c1)C(=O)O`, the concentration at half-maximal activity (AC50) was 0.113 µM (active).
Same read-out and setting: as for `O=C(O)C(F)(F)C(F)(F)C(F)(F)C(F)(F)C(F)(F)C(F)(F)C(F)(F)C(F)(F)Cl`, the figure is 38.9 µM (active); as for `O=S(=O)(O)C(F)(F)C(F)(F)C(F)(F)C(F)(F)C(F)(F)C(F)(F)C(F)(F)F`, 19.8 µM (active).
